In PubChem BioAssay (EPA / NIEHS) one finds AC50 and outcome data, which are given here for 16 molecules.

The nature of assay [1]: STM_H9_OrnithineISnorm_perc: Stemina devTOX quickPredict H9 human embryonic stem cell (hESC)-based Assay for Ornithine (ORN) Metabolite Biomarker, Normalized (AID 2283712; active means hit-call score of the fitted dose curve at least 0.9, where 1 is the maximum; inactive means score below 0.9;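 further: ornithine released into spent medium during last day measured by mass spectrometry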). A digest of the protocol: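 UPLC-HRMS readout: endogenous ornithine EIC area / 13C-ORN internal standard, then % of 0.1% DMSO median. H9 hESCs (pluripotent), 72h exposure, re-dosed with fresh media q24h; last 24-h spent media, deproteinized in 40% acetonitrile.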

Assay [2] in a line: STM_H9_CystineISnorm_perc: Stemina devTOX quickPredict H9 human embryonic stem cell (hESC)-based Assay for Cystine (CYSS) Metabolite Biomarker, Normalized (AID 2283713; active means hit-call score of the fitted dose curve at least 0.9, where 1 is the maximum; inactive means score below 0.9). A digest of the protocol:
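UPLC-HRMS read-out: endogenous cystine peak area in spent medium, normalized to isotope-labeled internal standard and to median of 0.1% DMSO controls. Pluripotent H9 cells, 72h exposure, daily medium/compound replenishment; medium from last 24h sampled.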

Assay [3] is described as follows: STM_H9_OrnCyssISnorm_ratio: Stemina devTOX quickPredict H9 human embryonic stem cell (hESC)-based Assay for Ornithine (ORN):Cystine (CYSS) Ratio (AID 2283714). In outline: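 UPLC-HRMS of spent media: ORN/CYSS ratio of internal-standard-normalized percentages, DMSO (0.1%) baseline. Pluripotent H9 hESCs, 72h exposure, daily re-dosing with fresh media; last 24h media collected.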

Assay [4] is described as follows: Tanguay_ZF_120hpf_ActivityScore_legacy: (Legacy) Oregon State University Tanguay Lab 120 Hour Post-fertilization zebrafish Assay Score for Activity (AID 2283742).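 On AC50: dechorionated Tropical 5D wild-type zebrafish embryos held singly per well.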 In outline: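 Dechorionated 5D embryos, one per well, static exposure 6–120 hpf, 28C, sealed and dark; final DMSO 0.64% (vol/vol). Brightfield binary scoring of mortality plus 18 endpoints; gain-of-signal fit versus DMSO baseline.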

Assay [5] in a line: Tanguay_ZF_120hpf_TR_legacy: (Legacy) Oregon State University Tanguay Lab 120 Hour Post-fertilization zebrafish Assay for Touch Response (AID 2283667). In outline: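 Binary touch-response call at 120 hpf, analysed as gain of signal versus DMSO baseline. Wild-type 5D larvae, static exposure at 28C, 0.64% DMSO final; 5uM trimethyltin chloride as positive control.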
The nature of assay [6]: CCTE_Padilla_ZF_144hpf_TERATOSCORE: (Legacy) CCTE's 144 Hour Post-fertilization zebrafish Assay Teratoscore, Padilla Lab (AID 2283679; active means hit-call score of the fitted dose curve at least 0.9, where 1 is the maximum; inactive means score below 0.9;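 further: zebrafish embryos with chorions exposed by immersion from 6-8 hpf to 5 dpf with daily renewal; teratogenicity score from eye scoring of death hatching and malformations at 144 hpf; higher score means more developmental defects relative to DMSO baseline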). A digest of the protocol:
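Larvae scored by eye at 144 hpf for death, hatching and malformations after a day in clean Hanks'. Before that, daily-renewed exposure at 80 uM (0.4% DMSO, 26C) from roughly 6-8 hpf through 5 dpf, 4 embryos per chemical.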

The nature of assay [7]: CEETOX_H295R_MTT_cell_viability: Viability Assessment in the CeeTox HT-H295R MTT Assay (AID 2283718; active means hit-call score of the fitted dose curve at least 0.9, where 1 is the maximum; inactive means score below 0.9). In outline:
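Human H295R adrenal cells, prestimulated 48 h with 10 uM forskolin, were exposed 48 h to chemicals in 0.1% DMSO. Viability was measured in the same wells by MTT (0.5 mg/ml, 4 h, 37 C), absorbance 570/650 nm, as percent of controls.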

Assay [8] has as its target Luciferin 4-monooxygenase (Photinus pyralis) (UniProt P08659). Nature of the assay: CCTE_Simmons_QuantiLum_inhib_2: CCTE's Firefly Luciferase Inhibition Assay, Simmons Lab (AID 2283767). A digest of the protocol: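 Cell-free QuantiLum luciferase, 5 ng/well; compounds 5 nM–87.5 uM final, 8 conc, 0.5% DMSO; 30 min, 37C, dark. Detection reagent (150 uM D-luciferin, 147 uM dATP, CoA, DTT, pH 7.8 final) injected per well, kinetic luminescence. Triplicate biological replicates.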

Read-out in assay [9]: Cytochrome P450 (CYP24A1_1), CYP24A1 (gene 1591)
Kind of assay: LTEA_HepaRG_CYP24A1_1: Life Technologies and Expression Analysis (LTEA) Assay for Cytochrome P450 (CYP24A1_1) using HepaRG (AID 2283671; active means hit-call score of the fitted dose curve at least 0.9, where 1 is the maximum; inactive means score below 0.9). Particulars: mRNA level, 48 h; actives raise or lower the signal. A digest of the protocol:
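Readout is CYP24A1 transcript level by qRT-PCR, normalized to three housekeeping genes, with gain or loss of signal fitted against 0.5% DMSO. Human HepaRG cells received compound for 48 h at up to 100 uM.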

The nature of assay [10]: ArunA_CellTiter_hNC: Viability Assessment in the ArunA Biomedical's Oris Neural Crest (hNC) Cell Migration Assay (AID 2283752). A digest of the protocol: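 hNC cells (H9 ESC-derived), 60,000/well, Matrigel, LIF + bFGF medium; 16 h 37C attachment; 72 h compound in test medium; CellTiter Aqueous One read-out; loss-of-signal vs DMSO baseline.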
Assay [11] is described as follows: ArunA_CellTiter_hNP: Viability Assessment in the ArunA Biomedical's Oris Neural Crest (hNC) Cell Migration Assay (AID 2283753). In outline: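 Viability read with CellTiter 96 Aqueous One after 72 h chemical exposure of human hNP1 neuroprogenitors, which were plated on Matrigel in LIF/bFGF medium 16 h beforehand. Endpoint fitted in positive direction relative to DMSO.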

Assay [12] can be described thus: ArunA_Migration_hNP: ArunA Biomedical's Oris Neuroprogenitor (hNP) Cell Migration Assay (AID 2283754). A digest of the protocol: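 Readout is calcein-AM fluorescence (ex494/em517) of cells migrating into the detection zone, relative to DMSO. hNP1 cells (H9-derived) grown on Matrigel behind stoppers 16 h, then stoppers pulled and chemical applied 72 h; cytochalasin D as control.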

Assay [13] is described as follows: ArunA_Migration_hNC: ArunA Biomedical's Oris Neural Crest (hNC) Cell Migration Assay (AID 2283755). A digest of the protocol:
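Calcein-AM fluorescence (ex494 nm/em 517 nm) in the stopper-defined detection zone quantifies migration of hNC cells after 72 h chemical exposure; 60,000 cells/well plated on Matrigel with LIF and bFGF, 16 h pre-incubation. DMSO baseline.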

Assay [14] in a line: ArunA_NOG_NucleusCount: ArunA Biomedical's Neurite Outgrowth (NOG) Assay for Nucleus Count (AID 2283756). A digest of the protocol: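 Viable neuron count, from Hoechst nuclei passing size and intensity gates, imaged at 20x on differentiated H9-derived human neurons. Exposure lasted 48 h from seeding; activity was scored relative to DMSO.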
Assay [15] is described as follows: ArunA_NOG_NeuriteLength: ArunA Biomedical's Neurite Outgrowth (NOG) Assay for Neurite Length (AID 2283757). In outline: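 Total neurite length per neuron, from traced βIII-tubulin-labelled processes longer than 10 um on viable Hoechst-gated cells, was scored as decrease from DMSO. Cells were hESC (H9)-derived neurons given 48 h chemical exposure immediately after seeding.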

A short description of assay [16]: ArunA_NOG_NeuritesPerNeuron: ArunA Biomedical's Neurite Outgrowth (NOG) Assay for Neurites Per Neuron (AID 2283758). In outline:
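Differentiated human H9-derived neurons exposed to chemicals for 48 h from seeding, then stained with Hoechst and βIII-tubulin/DyLight 488. Automated imaging counted neurites (processes >10 um) per valid neuron; loss of signal versus DMSO scored.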

Assay [17] is described as follows: ArunA_NOG_BranchPointsPerNeurite: ArunA Biomedical's Neurite Outgrowth (NOG) Assay for Branch Points Per Neurite (AID 2283759). A digest of the protocol: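 Automated image analysis traced neurites (processes >10 um) from valid cell bodies after Hoechst and βIII-tubulin staining. hNN cells from H9 embryonic stem cells, 48 h exposure. Fitted bidirectionally against DMSO.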

For assay [18], the system named is zebrafish Androgen Receptor (AR), gene 100005148. Kind of assay: ATG_zfAR_XSP1: Attagene TRANS-FACTORIAL Multi-Species (XSP1) HepG2 Assay for zebrafish Androgen Receptor (AR) (AID 2283771). In outline:
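Gain-of-signal versus DMSO was measured as reporter transcripts quantified by RT-PCR, fluorescent labelling and capillary electrophoresis after 24 h chemical exposure. The cells were HepG2 expressing a chimeric zebrafish AR-GAL4, co-stimulated with 3 nM 6-alpha-fluorotestosterone.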

For assay [19], the target named is zebrafish Estrogen Receptor (ESR1), esr1 (gene 259252) (UniProt P57717). Kind of assay: ATG_zfER1_XSP1: Attagene TRANS-FACTORIAL Multi-Species (XSP1) HepG2 Assay for zebrafish Estrogen Receptor (ESR1) (AID 2283772). In outline: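 Trans-activation readout: transfected zebrafish ER-Gal4 drives a UAS reporter in human HepG2 liver cells. After 24 h compound exposure (medium containing 3 nM 6-alpha-fluorotestosterone), induced reporter transcripts were quantified by RT-PCR with capillary electrophoresis, relative to DMSO.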
Sequence of zebrafish Estrogen Receptor (ESR1), esr1 (gene 259252) (P57717 whole entry, looked up, the tested form may be a part): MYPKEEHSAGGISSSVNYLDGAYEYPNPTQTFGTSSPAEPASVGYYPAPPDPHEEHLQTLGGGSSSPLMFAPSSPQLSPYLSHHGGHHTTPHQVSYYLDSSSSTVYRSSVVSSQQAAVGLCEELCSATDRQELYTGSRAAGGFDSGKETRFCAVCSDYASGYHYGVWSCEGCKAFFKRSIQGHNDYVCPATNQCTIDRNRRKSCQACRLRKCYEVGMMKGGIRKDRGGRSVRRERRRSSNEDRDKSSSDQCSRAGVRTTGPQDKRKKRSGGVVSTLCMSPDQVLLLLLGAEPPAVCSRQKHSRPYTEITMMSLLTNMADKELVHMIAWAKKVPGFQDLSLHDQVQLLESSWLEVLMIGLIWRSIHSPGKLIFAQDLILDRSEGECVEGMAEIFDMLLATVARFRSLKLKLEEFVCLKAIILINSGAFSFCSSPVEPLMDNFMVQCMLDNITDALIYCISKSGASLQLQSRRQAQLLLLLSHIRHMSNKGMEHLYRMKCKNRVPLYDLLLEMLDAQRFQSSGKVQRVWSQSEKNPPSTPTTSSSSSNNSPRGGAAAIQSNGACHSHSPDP

Records with an inconclusive call do not appear. Activity calls are given as the source filed them. How the source made its calls, unless noted: active means hit-call score of the fitted dose curve at least 0.9, where 1 is the maximum; inconclusive means response in the unintended direction; inactive means score below 0.9.

Sequence of Luciferin 4-monooxygenase (Photinus pyralis) (P08659 whole entry, looked up): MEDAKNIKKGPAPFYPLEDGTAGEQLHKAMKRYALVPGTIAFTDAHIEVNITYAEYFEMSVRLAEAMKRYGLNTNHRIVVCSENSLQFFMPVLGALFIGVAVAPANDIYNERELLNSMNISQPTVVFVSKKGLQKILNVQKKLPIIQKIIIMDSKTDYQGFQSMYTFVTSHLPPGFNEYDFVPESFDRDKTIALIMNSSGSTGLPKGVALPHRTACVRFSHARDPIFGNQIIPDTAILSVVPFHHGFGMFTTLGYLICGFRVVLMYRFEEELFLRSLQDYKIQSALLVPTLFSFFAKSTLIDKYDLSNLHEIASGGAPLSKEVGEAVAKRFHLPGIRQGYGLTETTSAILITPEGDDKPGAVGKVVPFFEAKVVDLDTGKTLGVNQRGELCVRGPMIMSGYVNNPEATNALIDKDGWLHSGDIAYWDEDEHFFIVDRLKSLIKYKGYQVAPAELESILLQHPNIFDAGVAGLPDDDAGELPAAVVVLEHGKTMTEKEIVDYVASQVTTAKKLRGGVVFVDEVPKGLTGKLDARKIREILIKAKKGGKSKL

As to `O=C1CCC(N2C(=O)c3ccccc3C2=O)C(=O)N1` (centres undefined), the AC50 in [1] is 0.124 µM (active); in assay [3], 0.121 µM (active). Besides, the outcome in [2] and in assay [4] was inactive.
As for `CC(O)CN(CCN(CC(C)O)CC(C)O)CC(C)O` (centres undefined), the molecule was classed as inactive in assay [5] and in assay [4].
Turning to `O=C1CCCCCN1`, the molecule was called inactive in assay [5] and in assay [4].
As for `CC(=O)OC[C@H]1O[C@@](COC(C)=O)(O[C@H]2O[C@H](COC(C)=O)[C@@H](OC(C)=O)[C@H](OC(C)=O)[C@H]2OC(C)=O)[C@@H](OC(C)=O)[C@@H]1OC(C)=O`, the call in [5] and in [4] was inactive.
As for `Nc1ccc(Nc2ccccc2)cc1`, the AC50 in assay [6] was 10.1 µM (active); in assay [1], 4.61 µM (active); in assay [2] it was 2.69 µM (active); in [3] it was 3.03 µM (active); in assay [4], 30.1 µM (active). The molecule was called inactive in assay [7] and in [8].
Turning to `O=c1[nH]c2ccc(S(=O)CCN3CCC(Cc4ccc(F)cc4)CC3)cc2o1` (centres undefined), the result in assay [1], in [7] and in assay [4] was inactive. For the same molecule, the AC50 in assay [2] is 3.91 µM (active); in [3], 5 µM (active).
As to `O=C(O)c1cccc(Oc2ccccc2)c1`, the outcome in assay [9] and in assay [4] was inactive. In [6], the AC50 was 65.2 µM (active).
In the case of `CCOCCO`, the result in assay [5] and in assay [4] was inactive.
On to `CC1=CC(=O)CC(C)(C)C1`, for which the result in assay [7] and in assay [4] was inactive.
`CC[C@H]1OC(=O)[C@H](C)[C@@H](O[C@H]2C[C@@](C)(OC)[C@@H](O)[C@H](C)O2)[C@H](C)[C@@H](O[C@@H]2O[C@H](C)C[C@H](N(C)C)[C@H]2O)[C@](C)(O)C[C@@H](C)C(=O)[C@H](C)[C@@H](O)[C@]1(C)O`: the result in assay [4] was inactive.
Consider `Cc1c(-c2cccnc2)c2ccccc2n1CCCCC(=O)O`, for which the AC50 in assay [6] is 58.5 µM (active). The result in [7] and in assay [4] was inactive.
As for `CC(C)=CCCC(C)=CC=O`, the AC50 in assay [1] is 0.0217 µM (active). In addition, the result in assay [2], in assay [4] and in assay [8] was inactive.
As to `Cc1ccc(S(=O)(=O)O)cc1C`, the outcome in assay [5] and in assay [4] was inactive.
As to `COC(=O)c1c(Cl)c(Cl)c(C(=O)OC)c(Cl)c1Cl`, the outcome in assay [7] and in assay [4] was inactive.
`C1=CCCC=CCCC=CCC1`: the molecule was called inactive in assay [5] and in assay [4].
Consider `O=P(OC(CCl)CCl)(OC(CCl)CCl)OC(CCl)CCl`, for which the AC50 is 14.3 µM (active) in assay [6], 38.3 µM (active) in assay [4] and 1.97 µM (active) in [13]. Also, the outcome in assay [1], in [2], in [3], in assay [10], in [11] and in assay [12] was inactive. For the same molecule, the molecule was classed as inactive in assay [14], in assay [15], in assay [16], in assay [17], in [8] and in assay [18]. The molecule was classed as inactive in assay [19].

In general, AC50 refers to the concentration at which the activity in the assay is half-maximal.
